Assay results as given in ChEMBL document CHEMBL3988442, “University of Dundee, Small-Polar-MMV Screening Library” (2021).
The campaign covered roughly 48,000 compounds. About 13,000 (27%) showed an effect of 50% or more. The list shows a part of the results.

tested on: Wolbachia pipientis; assay: Anti-Wolbachia Cell-Based Screen; format: functional; parameters: scale not given: in the data most compounds retested in dose-response had high values; details: 5 µM

| SMILES | Percent Effect |
| --- | --- |
| CS(=O)(=O)N1CCC2(CC1)NCCn1c(-c3ccccc3)cnc12.O=C(O)C(F)(F)F.O=C(O)C(F)(F)F | -8.058% |
| COc1ccc(CN(C)C(=O)NC(C)c2nncn2C)cc1F (stereo unspecified) | -30.44% |
| CC(=O)N1CCCN(C(=O)NC(C)c2ccc(C)o2)CC1 (stereo unspecified) | -7.479% |
| CCN(Cc1ccco1)C(=O)NCc1nnc2n1CCCCC2 | 0.3449% |
| Cc1cccc(S(=O)(=O)NCc2cccc(CS(C)(=O)=O)c2)c1 | -26.55% |
| CCNC(=O)Cc1ccc(NC(=O)NC(CC)c2ccncc2)cc1 (stereo unspecified) | 3.124% |
| O=C(O)C(F)(F)F.O=C(c1ccccc1)N1CCC2(CCCN2c2ncccn2)CC1 | 93.81% |
| CCOc1ccc(-c2ccnc(CC)n2)cc1C(=O)O | -9.54% |
| N#Cc1ccc(N2CC3(CCN(c4nccs4)C3)C2)nc1.O=CO.O=CO | -6.647% |
| COCCC(=O)N1CCC(Nc2ncc(Cl)cn2)CC1 | -4.765% |
| CCCn1cc(Cl)c(C(=O)N2C[C@@H](O)[C@H](Oc3ccccc3)C2)n1 | 77.97% |
| CCCN(C(=O)CNC1CCc2ncnn2C1)C1=CCCCC1 (stereo unspecified) | 7.464% |
| CCOCCCC(=O)NCc1ccnc(N2CCN(C)CC2)c1 | 8.829% |
| COc1ccc(S(=O)(=O)NCC(O)c2sccc2C)cc1Cl (stereo unspecified) | 7.194% |
| Cc1nc(C2CCCN(C(=O)c3cnn(C4CCCCC4)c3)C2)no1 (stereo unspecified) | 101.3% |
| Cc1nc(CN2CCCC(N(C)Cc3nnc(C4CC4)o3)C2)no1 (stereo unspecified) | 6.77% |
| CN(C)S(=O)(=O)N1CCCC(c2cccc(Cc3ccccc3F)n2)C1 (stereo unspecified) | 93.31% |
| Fc1ccc(Cc2cccc(C3CCN(C4CCOCC4)CC3)n2)cc1 | 122.8% |
| CC(O)c1cccc(N2CCC3(CC2)Nc2ccccc2NC3=O)n1 (stereo unspecified) | 0.04909% |
| CO[C@H]1CCN(S(=O)(=O)c2cccs2)[C@H]1Cc1cccnc1.O=C(O)C(F)(F)F | -2.032% |
| CN(C)[C@H]1C[C@@H](Cc2cc(CO)on2)C1(C)C | 2.334% |
| CSc1ncccc1C(=O)NCc1ccc(N(C)C)cc1 | 175.4% |
| CC(=O)N1CCC(c2nn(C)c3nccnc23)C1 (stereo unspecified) | 104.2% |
| N#Cc1ccc(CNCC2CCN(CCO)CC2)cc1 | -8.382% |
| Cc1nn(C)cc1-c1ccnc(N(C)Cc2cnn(C)c2)n1 | -26.11% |
| COc1ccc(-c2nc(CN3CCCS3(=O)=O)co2)cc1 | -14.94% |
